Source: PubChem BioAssay (NCATS)
Results filed as inconclusive are left out. Where a call stands in place of a potency, no number is given. The source made the active and inactive calls. Calls follow the shape of the dose curve; as a rule, active = well fitted cell-killing curve with a large enough effect; inconclusive = small, poorly fitted or top-dose-only effect, or effect the other way; inactive = no such curve, though single readings can be large or run the other way.

Legend:
[1] = Quantitative High-Throughput drug screen in 47 multiple myeloma cell lines against the NCATS MIPE library collection: OPM2_DSMZ cell viability assay (AID 1919872); settings: OPM2 myeloma viability, CellTiter-Glo ATP luminescence, 48 h; series mostly up to 45.8 µM; also: nearly all actives have a fitted effect of over 30% in size
Outline: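 Steps: seed 500 cells per well; pin-transfer MIPE 4.0 library; incubate 48 h at 37C, 5% CO2, humidified; add CellTiter-Glo, 5 min room temperature; read luminescence.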

[2] = Quantitative High-Throughput drug screen in 47 multiple myeloma cell lines against the NCATS MIPE library collection: KMS11_JCRBsus cell viability assay (AID 1919873); settings: KMS11 myeloma viability, CellTiter-Glo ATP luminescence, 48 h; series mostly up to 45.8 µM; also: nearly all actives have a fitted effect of over 50% in size
Outline: (§1)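 500 cells/well per myeloma line exposed to pinned MIPE 4.0 compounds for 48 h at 37 °C, 5% CO2. Viability read as ATP by CellTiter-Glo luminescence, normalised to DMSO-only (100%) and media-only (0%) wells.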

[3] = Quantitative High-Throughput drug screen in 47 multiple myeloma cell lines against the NCATS MIPE library collection: KMS28BM_JCRB cell viability assay (AID 1919874); settings: CellTiter-Glo ATP, 48 h; series mostly up to 45.8 µM; also: nearly all actives have a fitted effect of over 35% in size
Outline: as §1
Potency is read from the fitted curve at half-maximal effect.

Question: With `O=C(Nc1cccnc1)N1CCC(Cc2cccc(Oc3ccc(C(F)(F)F)cn3)c2)CC1` as the compound, how does the Potency [1] read?
Answer: The Potency was “inactive”.

Question: For `NC(N)=NC(=O)c1nc(Cl)c(N)nc1N`, which Potency [1] is on record?
Answer: Its Potency is “inactive”.

Question: For `CC(=O)NC(C)c1ccc(Oc2ccc(OC(C)C)cc2)cc1` (stereo not drawn), which Potency [1] is on record?
Answer: Its Potency is 8.33 µM (active).

Question: With `COCCNCCCn1c(C(=O)CF)c(-c2ccc(C)cc2)c2c(N)ncnc21` as the compound, how does the Potency [1] read?
Answer: Its Potency is “inactive”.

Question: For `CS(=O)(=O)Oc1ccc2c(NC(N)=O)c(C(=O)c3ccc(Cl)cc3Cl)oc2c1`, which Potency [1] is on record?
Answer: Its Potency is “inactive”.

Question: And the Potency [2]?
Answer: The Potency was 5.26 µM (active).

Question: Which Potency [1] does the source give for `CC1(C)Cc2c(-c3ccccc3)c(-c3ccc(Cl)cc3)c(CC(=O)O)n2C1` here?
Answer: The Potency was 23.5 µM (active).

Question: What about the Potency [2] of the same compound?
Answer: The Potency was 18.7 µM (active).

Question: With `CN(C)c1ccc(C2Nc3ccc4ccccc4c3C3=C2C(=O)CC(C)(C)C3)cc1Br` (stereo not drawn) as the compound, how does the Potency [1] read?
Answer: Its Potency is “inactive”.

Question: With `NC[C@H](O)c1ccc(O)c(O)c1` as the compound, how does the Potency [1] read?
Answer: Its Potency is “inactive”.

Question: With `CN[C@@H](C)C(=O)N[C@H]1CCCC[C@H]2CC[C@@H](C(=O)N[C@@H](c3ccccc3)c3cn(CCCCc4ccc(CCCCn5cc([C@@H](NC(=O)[C@@H]6CC[C@@H]7CCCC[C@H](NC(=O)[C@H](C)NC)C(=O)N76)c6ccccc6)nn5)cc4)nn3)N2C1=O` as the compound, how does the Potency [1] read?
Answer: The Potency was “inactive”.

Question: What about the Potency [2] of the same compound?
Answer: Its Potency is “inactive”.

Question: For `Clc1cccc(Cl)c1NC1=NCCN1`, which Potency [1] is on record?
Answer: Its Potency is “inactive”.

Question: For `Cc1oncc1C(=O)Nc1ccc(C(F)(F)F)cc1`, which Potency [1] is on record?
Answer: Its Potency is “inactive”.

Question: With `Clc1ccc(Nc2nnc(Cc3ccncc3)c3ccccc23)cc1` as the compound, how does the Potency [1] read?
Answer: Its Potency is “inactive”.

Question: With `C#Cc1cccc(Nc2ncnc3cc(OCCOC)c(OCCOC)cc23)c1` as the compound, how does the Potency [1] read?
Answer: The Potency was “inactive”.

Question: With `Cc1cnc(Nc2ccc(OCCN3CCCC3)cc2)nc1Nc1cccc(S(=O)(=O)NC(C)(C)C)c1` as the compound, how does the Potency [1] read?
Answer: Its Potency is “inactive”.

Question: Which Potency [1] does the source give for `CC(C)(N)C(=O)N[C@H](COCc1ccccc1)C(=O)N1CCC2(CC1)CN(S(C)(=O)=O)c1ccccc12` here?
Answer: The Potency was “inactive”.

Question: Which Potency [1] does the source give for `O=C1CCc2cc(OCCCCc3nnnn3C3CCCCC3)ccc2N1` here?
Answer: The Potency was “inactive”.

Question: And the Potency [2]?
Answer: Its Potency is “inactive”.

Question: Which Potency [1] does the source give for `Cc1cc2c(F)c(Oc3ncnn4cc(OC[C@@H](C)O)c(C)c34)ccc2[nH]1` here?
Answer: Its Potency is 23.5 µM (active).

Question: Which Potency [1] does the source give for `Oc1cccc(-c2nc(N3CCOCC3)c3oc4ncccc4c3n2)c1` here?
Answer: Its Potency is 0.136 µM (active).

Question: For `O=C1CCCC2=C1C(c1[nH]ncc1Cl)N=C(Nc1nc3ccccc3o1)N2` (stereo not drawn), which Potency [1] is on record?
Answer: The Potency was “inactive”.

Question: Which results are given for `C1COC(NC(C2CC2)C2CC2)=N1`?
Answer: Potency [1]: inactive; Potency [2]: inactive

Question: For `O=c1[nH]c(-c2ccc(C(F)(F)F)cc2)nc2c1CSCC2`, which Potency [1] is on record?
Answer: The Potency was “inactive”.

Question: What about the Potency [2] of the same compound?
Answer: Its Potency is “inactive”.

Question: With `O=S(=O)(N=Cc1c(O)ccc2ccccc12)c1cccs1` as the compound, how does the Potency [1] read?
Answer: The Potency was “inactive”.

Question: With `O=C(O)[C@@H](c1ccc(OCc2ccc3ccccc3n2)cc1)C1CCCC1` as the compound, how does the Potency [1] read?
Answer: The Potency was “inactive”.

Question: What does the source list for `COc1nc(-c2ccc3c(c2)OCO3)n(-c2ccc(NC(=O)CSc3ccccc3)cc2)n1`?
Answer: Potency [1]: inactive; Potency [2]: inactive

Question: For `C[C@]1(c2nc3c(C(N)=O)cccc3[nH]2)CCCN1`, which Potency [1] is on record?
Answer: Its Potency is “inactive”.

Question: For `Cc1ccc(N(CC2=NCCN2)c2cccc(O)c2)cc1`, which Potency [2] is on record?
Answer: The Potency was 18.7 µM (active).

Question: With `Cc1cc(C=c2sc3nc4ccccc4n3c2=O)c(C)n1-c1ccccc1` as the compound, how does the Potency [2] read?
Answer: The Potency was “inactive”.

Question: And the Potency [3]?
Answer: Its Potency is “inactive”.

Question: With `C[C@H](NC(=O)Cc1cc(F)cc(F)c1)C(=O)N[C@@H]1C(=O)N(C)c2ccccc2-c2ccccc21` as the compound, how does the Potency [2] read?
Answer: Its Potency is “inactive”.

Question: Which Potency [1] does the source give for `O=C(Nc1nc2ccccc2n1CCN1CCOCC1)c1cccc([N+](=O)[O-])c1` here?
Answer: Its Potency is “inactive”.

Question: And the Potency [2]?
Answer: Its Potency is “inactive”.

Question: What about the Potency [3] of the same compound?
Answer: Its Potency is “inactive”.

Question: With `CN1CCN(CCCN2c3ccccc3Sc3ccc(C(F)(F)F)cc32)CC1` as the compound, how does the Potency [1] read?
Answer: The Potency was “inactive”.

Question: What about the Potency [2] of the same compound?
Answer: The Potency was “inactive”.

Question: What about the Potency [3] of the same compound?
Answer: Its Potency is “inactive”.

Question: What does the source list for `CCC(=O)N[C@H]1CC[C@H](C(=O)N(C)c2ccc(-c3nc4ccccc4o3)cc2)C1`?
Answer: Potency [1]: inactive; Potency [3]: 14.8 µM (active)

Question: With `CCCS(=O)(=O)Nc1ccc(F)c(C(=O)c2c[nH]c3ncc(-c4ccc(Cl)cc4)cc23)c1F` as the compound, how does the Potency [2] read?
Answer: The Potency was 8.33 µM (active).

Question: With `O=C(O)COCCN1CCN(C(c2ccccc2)c2ccc(Cl)cc2)CC1` (stereo not drawn) as the compound, how does the Potency [1] read?
Answer: Its Potency is “inactive”.

Question: What about the Potency [2] of the same compound?
Answer: The Potency was “inactive”.

Question: And the Potency [3]?
Answer: The Potency was “inactive”.

Question: With `CCOC(=O)N1CCC(=C2c3ccc(Cl)cc3CCc3cccnc32)CC1` as the compound, how does the Potency [2] read?
Answer: The Potency was 20.9 µM (active).

Question: With `Cc1n[nH]c(C)c1Cc1sc2c(c1C(=O)N1C[C@H](O)CO1)c(=O)n(C)c(=O)n2CC(C)C` as the compound, how does the Potency [1] read?
Answer: The Potency was “inactive”.

Question: What about the Potency [2] of the same compound?
Answer: The Potency was 0.0526 µM (active).

Question: With `Cc1ccc(-n2nc(C(C)(C)C)cc2NC(=O)Nc2ccc(OCCN3CCOCC3)c3ccccc23)cc1` as the compound, how does the Potency [1] read?
Answer: The Potency was “inactive”.

Question: And the Potency [3]?
Answer: The Potency was “inactive”.

Question: Which Potency [1] does the source give for `O=C1CCC(N2C(=O)c3ccccc3C2=O)C(=O)N1` (stereo not drawn) here?
Answer: The Potency was “inactive”.

Question: What about the Potency [3] of the same compound?
Answer: Its Potency is “inactive”.

Question: For `NC(=O)c1ccc(-c2nc(-c3ccc4c(c3)OCO4)c(-c3ccccn3)[nH]2)cc1`, which Potency [2] is on record?
Answer: The Potency was “inactive”.

Question: For `S=C(NCc1ccc2c(c1)OCO2)N1CCN(c2ncnc3c2oc2ccccc23)CC1`, which Potency [2] is on record?
Answer: The Potency was 1.52 µM (active).

Question: And the Potency [3]?
Answer: The Potency was 1.36 µM (active).
